# Unmarked numbers belong to inactive results. Calls come from the whole dose curve.
# Target: Thyrotropin-releasing hormone receptor (Homo sapiens) (UniProt P34981)
# Assay: qHTS assay to identify small molecule agonists of the thyrotropin-releasing hormone receptor (TRHR) signaling pathway (AID 1346891)
# Settings: TRHR-HEK293 calcium fluorescence, agonist mode; series mostly up to 57.6 µM; activation: at the top concentration
# How it was run: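 Agonist-mode intracellular calcium readout: kinetic fluorescence over 3 min at 1 s intervals after compound addition to TRHR-HEK293 cells (18 h seeded, 2 h dye-loaded at 37 C). Fifteen concentrations, triplicates.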
# % is set by controls: 0 for no effect and ±100 for the full control effect.
# Thyrotropin-releasing hormone receptor (Homo sapiens), sequence (P34981 whole entry, looked up): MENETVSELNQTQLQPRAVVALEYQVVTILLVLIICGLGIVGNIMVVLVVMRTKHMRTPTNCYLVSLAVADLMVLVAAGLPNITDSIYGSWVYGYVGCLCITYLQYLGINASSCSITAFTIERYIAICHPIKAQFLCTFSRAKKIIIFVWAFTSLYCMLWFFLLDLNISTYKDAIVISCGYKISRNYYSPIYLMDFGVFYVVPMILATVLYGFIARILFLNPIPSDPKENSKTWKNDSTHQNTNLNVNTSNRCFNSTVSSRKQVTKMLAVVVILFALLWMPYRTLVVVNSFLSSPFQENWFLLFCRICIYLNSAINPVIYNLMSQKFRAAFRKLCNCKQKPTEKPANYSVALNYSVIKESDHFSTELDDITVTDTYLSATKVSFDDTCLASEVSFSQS
row,SMILES,activation
1,CC(C)(C)CC(C)(C)c1ccc(O)c(Cc2ccc(Cl)cc2Cl)c1,0.404% [at 26.5 µM]
2,Nc1nc2ccccc2n1Cc1ccc(F)cc1,0.459% [at 26.5 µM]
3,CCCCC(CC)COC(=O)c1ccccc1C(=O)O (centres undefined),2.83%
4,N/C(=N\N=C\c1ccc(Cl)cc1)N/N=C/c1ccc(Cl)cc1,-1.24% [at 26.5 µM]
5,C[C@@H]1C[C@H]2[C@@H]3CCC4=CC(=O)C=C[C@]4(C)[C@@]3(Cl)[C@@H](O)C[C@]2(C)[C@@]1(OC(=O)c1ccco1)C(=O)CCl,0.0844% [at 26.5 µM]
6,CCOc1ccc2nc3cc(N)ccc3c(N)c2c1,1.76% [at 26.5 µM]
7,O=C(Oc1ccccc1)c1ccccc1C(=O)Oc1ccccc1,0.758%
8,CC1=NC(C)OC1C (centres undefined),-0.0128%
9,C[n+]1cc2c3c(ccc2c2ccc4cc5c(cc4c21)OCO5)OCO3,2.25% [at 11.8 µM]
10,CN(C)c1ccc(C2(c3ccc(N(C)C)cc3)OC(=O)c3cc(N(C)C)ccc32)cc1,0.935%
11,CCCC(C)c1ccccc1O (centres undefined),0.114%
12,OCCN1CCN(CC/C=C2/c3ccccc3Sc3ccc(C(F)(F)F)cc32)CC1,5.97% [at 26.5 µM]
13,CNc1ccc(O)cc1,-0.175%
14,O=C1C=CC(=O)N1c1ccc(Cc2ccc(N3C(=O)C=CC3=O)cc2)cc1,14.7%
15,Clc1ccc(C(Cn2ccnc2)OCc2ccc(Sc3ccccc3)cc2)c(Cl)c1 (centres undefined),0.107% [at 26.5 µM]
16,CCN(C(=O)N(CC)c1ccccc1)c1ccccc1,0.217%
17,CC1(C)CCC(C)(C)c2cc(C(=O)Nc3ccc(C(=O)O)cc3)ccc21,-0.202%
18,CN(C)CCCOC1(Cc2ccccc2)CCCCCC1,3.72% [at 26.5 µM]
19,COc1cccc2c1C(=O)c1c(O)c3c(c(O)c1C2=O)C[C@@](O)(C(=O)CO)C[C@@H]3O[C@H]1C[C@H](N)[C@H](O[C@@H]2CCCCO2)[C@H](C)O1,2.46% [at 26.5 µM]

# Reference: PubChem BioAssay (Tox21)
